Measured values from PubChem BioAssay (NCI).
Several values for one entry are separate records, joined by “and”; a condition that tells them apart may be missing. Equal values may be shown once. The panel holds about 83,000 compounds, 20% with a hit somewhere; the sample as a whole holds those more often.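 Values shown are percent growth following 48 h exposure of cells in 96-well plates to a single concentration of compound; below 10 was considered active.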 Activity calls are given as the source filed them.

system: IGROV1 ovarian; experiment: NCI-60 one-dose screen, 48 h (100 = growth as untreated, 0 = no growth, -100 = all killed); conditions: 1 µM
Procedure: Growth inhibition of the IGROV1 human tumor cell line is measured as a screen for anti-cancer activity. Cells are grown in 96 well plates and exposed to the test compound for 48 hours. Compounds are tested at a single concentration, which is 10^-5 M for most compounds. The reported endpoint is percent growth (GI% or GIPRCNT), where numbers from 0 - 100% represent growth inhibition, and numbers from -100% - 0 represent cell death. For example, a value of 40 represents 60% growth inhibition. A value of 0 means no net growth occurred over the course of the experiment. A value of -40 indicates 40% of cells at the beginning of the experiment died by the end of the experiment. A value of -100 means all cells are dead at the end of the experiment.
NCI-60 Human Tumor Cell Lines Screen was performed using the standard one-dose NCI protocol, which is described in more detail at https://dtp.cancer.gov/discovery_development/nci-60/default.htm.
Compounds with GIPRCNT values below 10 were considered active. Activity score was based on GIPRCNT using the following formula: […]
Score is 0 for GIPRCNT values of 100 or above, 50 for GIPRCNT values of 0, and 100 for GIPRCNT values of -100.

| Compound | growth |
| --- | --- |
| CC/C(=C(/c1ccc(O)cc1)c1ccc(OCCN(C)C(=O)CCOCCNC(=O)Cc2ccc3c(c2)CN([C@@H]2CCC(=O)NC2=O)C3=O)cc1)c1ccccc1 | 57.5% (inactive) |

same assay, conditions: 10 µM

| Compound | growth |
| --- | --- |
| CC/C(=C(/c1ccc(O)cc1)c1ccc(OCCN(C)C(=O)CCOCCNC(=O)Cc2ccc3c(c2)CN([C@@H]2CCC(=O)NC2=O)C3=O)cc1)c1ccccc1 | 30.4% (inactive) |

same assay, conditions: 10 µM unless noted

| Compound | growth |
| --- | --- |
| CC1=C(C(=O)OC(C)C)C(c2ccc(O)cc2)NC(=O)N1 (stereo not given) | 109% (inactive) |
| Cc1ccc(C(=O)Nc2cc(-n3ccnc3)cc(C(F)(F)F)c2)cc1-n1cc(-c2cnc3cccnn23)nn1 | 104% (inactive) |
| O=C1CC(c2ccc(I)cc2)OC2C=Cc3ccccc3C12 (stereo not given) | 119% (inactive) |
| C[C@@H](Nc1c(C#N)cnc2ccc(-c3cnc4[nH]ncc4c3)cc12)c1ccccc1 | -60.6% (active) |
| Oc1ccc(F)c(Nc2nc(SCCN3CCOCC3)nc3c2cnn3CC(Cl)c2ccc(Br)cc2)c1 (stereo not given) | 12.5% (inactive) |
| COc1ccc2oc(=O)c(-c3csc(N/N=C(\C)c4cc(OC)c(OC)c(OC)c4)n3)cc2c1 | 91.2% (inactive) |
| C/C(=N/O)c1ccc(NC(=O)CSc2nnc(-c3ccc(-c4nc5ccc(Cl)cc5[nH]4)cc3)o2)cc1 | 34.5% (inactive) |
| O=C1c2cccc3c(N4CCN(c5ccccc5)CC4)ccc(c23)C(=O)N1c1cccc(-c2nn(-c3ccccc3)cc2-c2nc3ccccc3s2)c1 | 73.9% (inactive) |
| O=C(N/N=C/c1occc1Br)c1[nH]c2ccc(Br)cc2c1-c1ccccc1 | -92.8% (active) |
| O=C(c1ccc(O)cc1)C1[C@H](c2ccc(Cl)cc2)[C@@H](c2ccccc2)NC12C(=O)Nc1ccc(Br)cc12 (stereo not given in full) | -40.4% (active) |
| CN1CCN(C(=O)Oc2cc3c(c4ccccc24)[C@H](CCl)CN3C(=O)c2cc3cc(OCCCN4CCC4)ccc3[nH]2)[C@@H]2CSSC[C@H]21 | 2.74% (active) |
| Cc1nc2sccn2c1-c1nnc(SCC(C)C)o1 | 89.4% (inactive) |
| N#C/C(=C/c1ccc(Cl)cc1)c1nnc(NC(=O)c2ccc(-n3c(=O)[nH]c4ccccc4c3=O)cc2)s1 | 80.9% (inactive) |
| C#CCN(C)CCCOc1ccc(N(CC)C(=O)c2cc(C(C)C)c(O)cc2O)cc1Cl | 0.38% (active) |
| CC(C)C[C@H](NC(=O)CNC(=O)C[C@H]1O[C@@H]2OC3(C)CC[C@H]4[C@H](C)CC[C@@H]([C@H]1C)[C@@]24O3)B(O)O | 10.7% (inactive) |
| COc1ccc2[nH]c(O)c(N=NC(=O)c3ccc4nc(-c5ccc(Cl)cc5)[nH]c4c3)c2c1 | 78.1% (inactive) |
| Cc1ccc(NC(=O)N/N=C/c2c[nH]c3ccccc23)c(C)c1 | 22.3% (inactive) |
| COc1ccc(NC2=C(I)C(=O)C(C)=C(C)C2=O)cc1 | 15.3% (inactive) |
| Cc1nn(-c2ccccc2)c2nc(C)n(C(=O)N/N=C/c3ccccc3)c(=O)c12 | 97.6% (inactive) |

| Compound | growth |
| --- | --- |
| CC(C)(C)OC(=O)N1C/C(=C\c2ccc(F)cc2)C(=O)/C(=C/c2ccc(F)cc2)C1 | -56.8% (active) |
| O=C1C=CC(=CC=C2N(Cc3ccc4ccccc4c3)c3ccccc3N2Cc2ccc3ccccc3c2)C=C1 | 7.62% (active) and 29.5% (inactive) |
| COc1ccc(NC(=O)Cn2c(/C=C/c3cccc(Br)c3)nc3ccccc3c2=O)cc1 | 49.8% (inactive) |
| CCCCCCCCc1ccc(C(=O)Nc2cccc(O)c2)cc1 | 85.6% (inactive) |
| Clc1ccc2c(NCCNC34CC5CC(CC(C5)C3)C4)ccnc2c1 | -55.6% (active) |
| COc1ccc(NC(=O)CSc2nnc(-c3ccc(-c4nc5ccc(Cl)cc5[nH]4)cc3)o2)cc1 | 59.6% (inactive) |
| COc1ccc2[nH]c(=O)c(CSc3ccccc3Nc3nccc(-c4ccc5c(c4)OCO5)n3)cc2c1 | 87.4% (inactive) |
| CCCSc1nnc(-c2c(C)nc3sccn23)o1 | 83.8% (inactive) |
| O=C(CSc1nnc(-c2ccc(-c3nc4ccccc4[nH]3)cc2)o1)Nc1ccc(Cl)cc1 | 44.4% (inactive) |
| COc1ccc(-c2nc3ccccc3n2CC(=O)N=Nc2c(O)[nH]c3ccc(OC)cc23)cc1 | 45.7% (inactive) |
| CC(Nc1ncnc2ccc(-c3ccc4oc(N)nc4c3)cc12)c1ccccc1 (stereo not given) | -77.5% (active) |
| CCN1C(=O)N(CC)C2NNC(Sc3c(C(=O)O)c4ccccc4n(CCC(C)C)c3=O)=NC21 (stereo not given) | 17.3% (inactive) |
| CCCN(CCC)S(=O)(=O)c1ccc(C(=O)O)cc1.CCCN(CCC)S(=O)(=O)c1ccc(C(=O)O)cc1.[Cl][Pt+2][Cl].[NH2-].[NH2-] | 7.54% (active) |
| COc1ccc(NC(=O)CSc2nnc(-c3ccc(-c4nc5ccccc5[nH]4)cc3)o2)cc1 | 35.6% (inactive) |
| N#Cc1c(-c2ccc(F)cc2)nc(SCc2ccc(F)cc2)nc1N1CCNCC1 | -27.1% (active) |
| CCCCCCCCCc1ccc(C(=O)Nc2cc(C)ccc2C(=O)OC)cc1 | 118% (inactive) |
| Cc1ccc(C(C(=O)NC2CCCCC2)N(Cc2ccccc2Cl)C(=O)c2ccc(CN3CCOCC3)o2)o1 (stereo not given) | 92.5% (inactive) |
| COc1cc(/C=C/C(=O)c2ccc(S(=O)(=O)NCCNc3nc(N(C)C)nc(N4CCOCC4)n3)cc2)cc(OC)c1OC | -55% (active) |
| CS(=O)(=O)Nc1cc(-c2ccc3ncnc(N4CCc5cc(F)c(Cl)cc54)c3c2)cnc1Cl | -33.7% (active) |
